Experimental findings from PubChem BioAssay (Tox21) are described below.

A short description of test [1]: qHTS assay to identify small molecule agonists of the hypoxia (HIF-1) signaling pathway - cell viability counter screen (AID 1224844; calls by dose curve; note: nearly all actives have a fitted effect of over 50% in size; note: potency is the fitted concentration of half-maximal effect). The gist of the method:
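Cells (HRE-bla ME-180, 2,000 per well) sat 5 hrs at 37C, got compound for 17 hrs, were read for CCF4-AM FRET, and were finally lysed with CellTiter-Glo for a 30 min room-temperature luminescence read.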
(qHTS replaces the single test concentration by a dilution series.)

The nature of test [2]: qHTS assay to identify small molecule agonists of H2AX (AID 1224845; active = well fitted activation curve with a large enough effect in the signal ratio in the repeat runs, not every such curve was filed as active; the % refers to the signal ratio). The gist of the method: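 Wild-type CHO-K1 cells, plated overnight, exposed 3hr at 37C to 15 concentrations (0.76% DMSO final). Lysed, then HTRF anti-pH2AX (S139) cryptate and anti-H2AX-d2 antibodies, 24 hr room temperature; 665/620 nm emission read.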
Test [3] is described as follows: qHTS assay to identify small molecule agonists of the hypoxia (HIF-1) signaling pathway (AID 1224846; active = well fitted activation curve with a large enough effect in the signal ratio in the repeat runs, not every such curve was filed as active; the % refers to the signal ratio). The gist of the method:
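A low-serum medium (0.5% dialyzed FBS) holding 2,000 HRE-bla ME-180 cells per well is preincubated for 5 hrs, dosed with compounds by pintool, and kept a further 17 hrs at 37C, 5% CO2 before CCF4-AM FRET detection of beta-lactamase.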

Test [4] in a line: qHTS RealTime-Glo MT Cell Viability Assay in HepG2 cells - 24 hour (AID 1224867). Note: nearly all actives have a fitted effect of over 50% in size. The method in brief:
(§1)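 Luminescence read-out: viable HepG2 cells reduce a prosubstrate to a NanoLuc substrate, giving a signal proportional to live cell number. Reads taken at 0, 8, 16, 24, 32 and 40 h of compound exposure at 37 C.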

Test [5] is described as follows: A CellTox Green Cytotoxicity Assay to monitor cytotoxicity in HEK293 cells - 0 hour (AID 1224869). Note: nearly all actives have a fitted effect of over 50% in size. The gist of the method:
(§2)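 Fluorescence intensity, read at 0, 8, 16, 24, 32 and 40 h of compound treatment, reflected dye binding to DNA of dead HEK293 cells; compounds (23 nL, DMSO) were added 5 h after plating cells with reagent.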

A short description of test [6]: A CellTox Green Cytotoxicity Assay to monitor cytotoxicity in HEK293 cells - 40 hour (AID 1224871). Note: nearly all actives have a fitted effect of over 45% in size. The method in brief: as §2
Test [7] in a line: qHTS RealTime-Glo MT Cell Viability Assay in HEK293 cells - 16 hour (AID 1224872). Note: nearly all actives have a fitted effect of over 50% in size. Note: potency is the fitted concentration of half-maximal effect. The method in brief:
(§3)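 Nonlytic real-time viability readout: viable cells convert prosubstrate to NanoLuc substrate, giving luminescence proportional to live cell number. HEK293, 600 cells/well, compound added after 5 h, continuous culture at 37 C.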

Test [8] is described as follows: qHTS RealTime-Glo MT Cell Viability Assay in HepG2 cells - 8 hour (AID 1224873). Note: nearly all actives have a fitted effect of over 55% in size. The method in brief:
(§4)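 HepG2 cells (600/well) mixed with RealTime-Glo MT reagent, settled 5 h at 37 C/5% CO2 before compound addition. Nonlytic NanoLuc luminescence from viable-cell prosubstrate reduction read repeatedly during 40 h treatment at 37 C.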

Test [9] in a line: A CellTox Green Cytotoxicity Assay to monitor cytotoxicity in HEK293 cells - 24 hour (AID 1224875). Note: series mostly up to about 77 µM; nearly all actives have a fitted effect of over 45% in size. The method in brief: as §2
The nature of test [10]: A CellTox Green Cytotoxicity Assay to monitor cytotoxicity in HepG2 cells - 16 hour (AID 1224876). Note: nearly all actives have a fitted effect of over 45% in size. The gist of the method: (§5)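 Using 1536-well format, dye-containing HepG2 suspension was seeded, allowed 5 h at 37 C/5% CO2, dosed by pintool with compounds, positive and negative controls, and imaged for fluorescence across 40 h.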
Test [11] can be described thus: qHTS RealTime-Glo MT Cell Viability Assay in HepG2 cells - 32 hour (AID 1224877). Note: nearly all actives have a fitted effect of over 55% in size. The method in brief:
as §1

A short description of test [12]: A CellTox Green Cytotoxicity Assay to monitor cytotoxicity in HepG2 cells - 24 hour (AID 1224878). Note: nearly all actives have a fitted effect of over 45% in size. The gist of the method:
as §5

The nature of test [13]: A CellTox Green Cytotoxicity Assay to monitor cytotoxicity in HepG2 cells - 40 hour (AID 1224879). Note: nearly all actives have a fitted effect of over 40% in size. Note: potency is the fitted concentration of half-maximal effect. The method in brief: as §5
A short description of test [14]: qHTS RealTime-Glo MT Cell Viability Assay in HEK293 cells - 0 hour (AID 1224880). The gist of the method: (§6)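 Viable HEK293 cells reduce a cell-permeant prosubstrate; the product diffuses out and is consumed by NanoLuc in the medium to give light. Compounds went in after a 5 h incubation and plates were read over the treatment course.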
A short description of test [15]: qHTS RealTime-Glo MT Cell Viability Assay in HEK293 cells - 32 hour (AID 1224868). Note: nearly all actives have a fitted effect of over 50% in size. Note: potency is the fitted concentration of half-maximal effect. The method in brief: as §3
Test [16] can be described thus: qHTS RealTime-Glo MT Cell Viability Assay in HepG2 cells - 40 hour (AID 1224870). Note: nearly all actives have a fitted effect of over 50% in size. The gist of the method: as §4
Test [17] in a line: qHTS RealTime-Glo MT Cell Viability Assay in HEK293 cells - 40 hour (AID 1224874). Note: nearly all actives have a fitted effect of over 50% in size. Note: potency is the fitted concentration of half-maximal effect. The following applies: RealTime-Glo luminescence; max response: stronger effect = lower value. The method in brief: as §6
Test [18] in a line: qHTS assay to identify small molecule antagonists of the estrogen related receptor (ERR) signaling pathway from Tox21 library (AID 1224848). Note: nearly all actives have a fitted effect of over 50% in size. Note: potency is the fitted concentration of half-maximal effect. The gist of the method: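 Luminescent reporter read-out (ONE-Glo) from NTP's ERR cell line after 18 h treatment at 37 C with DMSO-dissolved Tox21 compounds; cells pre-plated 6 h beforehand at 2,000 per well.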
Test [19] is described as follows: qHTS assay to identify small molecule agonists of H2AX - cell viability counter screen (AID 1224847; calls by dose curve; note: top concentration of the series differs between compounds; nearly all actives have a fitted effect of over 30% in size). The gist of the method:
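For this counter screen, overnight-attached CHO-K1 cells received test compounds (15 concentrations, 0.76% DMSO final); 3 hr later at 37C, CellTiter-Glo reagent was added and luminescence recorded after 30 min at room temperature.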

Values joined by “and” are separate entries in the source; they are usually repeats but may differ in a detail not shown here. Identical values can stand only once. Results filed as inconclusive are left out. Some structures have more than one record in an assay (separate samples or runs), and their calls can disagree. Active and inactive are the calls of the source. Unless noted, calls come from the whole dose curve; as a rule, active = well fitted curve in the direction sought with a large enough effect in the repeat runs; inconclusive = weak or mixed curves; inactive = no such curve, though single readings can be large; an effect the other way counts as inactive or inconclusive.
% is set by controls: 0 for no effect and ±100 for the full control effect.

As for `O=C(NC(=O)c1c(F)cccc1F)Nc1ccc(Cl)cc1`, the Potency result in test [1], in [2], in test [4], in test [5], in test [6] and in test [7] was “inactive” throughout. Also, the Potency result in test [8], in test [9], in test [10], in test [11], in test [12] and in test [13] was “inactive” throughout. Also, the Potency result in test [14] is “inactive”. Moreover, the compound was classed as inactive in test [3].
For `Cc1c(COC(=O)[C@@H]2[C@H](/C=C(\Cl)C(F)(F)F)C2(C)C)cccc1-c1ccccc1`, the Potency result in test [1], in [2], in [4], in [5], in [16] and in [6] was “inactive” each time. For the same compound, the Potency entry in [8], in test [9], in test [10], in [11], in [13] and in [14] was “inactive” throughout. Also, the compound was called inactive in [3]. The Potency in test [15] is 21.4 µM (active); in test [17], 19.1 µM (active).
Take `ClC1C(Cl)C(Cl)C(Cl)C(Cl)C1Cl` (configuration not stated): the Potency entry in test [1], in test [2], in [4], in test [16], in test [8] and in test [10] was “inactive” in each case. The Potency entry in test [11] and in test [14] was “inactive” throughout. Further, the compound was classed as inactive in test [3]. Besides, the Potency entry is “inactive and 48.6 µM (active)” in [18]; “inactive and 54.9 µM (active)” in test [15]; “inactive and 49 µM (active)” in test [7]; 54.9 µM (active) in [17]; “inactive and 38.9 µM (active)” in test [13].
With `C=CCc1ccc2c(c1)OCO2`, the Potency entry in test [1], in test [2], in [19], in test [4], in [15] and in test [5] was “inactive” throughout. For the same compound, the Potency entry in [16], in test [6], in test [7], in test [8], in test [9] and in test [10] was “inactive” each time. Also, the Potency entry in test [11], in test [13] and in [14] was “inactive” in each case. Besides, in test [17], the max response was 13.1% (inactive) and 2.61% (inactive).
On to `Cc1ccc(N)c(N)c1`, for which the Potency entry in test [1], in [2], in test [4], in test [5], in [16] and in test [6] was “inactive” each time. Besides, the Potency entry in [8], in test [9], in test [10], in [11], in [13] and in test [14] was “inactive” in each case. In addition, the compound was called inactive in test [3].
For the compound `O=C1C=CC(=O)C=C1`, in test [1], the Potency was 49.2 µM (active) and 49 µM (active). Further, the Potency entry in [2], in test [19], in test [4], in [15], in [5] and in test [16] was “inactive” throughout. In addition, the Potency entry in [6], in [7], in test [8], in [10], in test [11] and in [13] was “inactive” throughout. In [14], the Potency entry is “inactive”. Also, the max response in test [17] was 13.4% (inactive).
Take `CC1(C)C(C=C(Cl)Cl)C1C(=O)OC(C#N)c1cccc(Oc2ccccc2)c1` (configuration not stated): the Potency result in test [1], in [2], in [4], in [15], in test [16] and in [6] was “inactive” in each case. Also, the Potency result in [7], in test [8], in [10], in [11], in [12] and in test [13] was “inactive” throughout. The Potency entry in [14] was “inactive”. Further, in [3], the outcome was inactive. Also, the max response in [17] was -14.9% (inactive) and 6.86% (inactive).
